This note sets out measurements from PubChem BioAssay AID504332 (National Center for Advancing Translational Sciences (NCATS), 2011).

Structures are written as SMILES. About 31,000 (8.9%) of roughly 350,000 compounds were called active. Not shown: some 15% with an inconclusive outcome. Only a selection was taken, and actives are over-represented in it overall. Unmarked numbers belong to inactive results. The call rests on the fitted dose curve; in most records, active means well fitted inhibition curve with a large enough effect; inconclusive means small, poorly fitted or top-dose-only effect; inactive means no such curve, though single readings can be large or run the other way.
On the % scale 0 is the no-effect control and ±100 the full control effect; potency means the concentration at half of the fitted maximal effect.

Sequence of Histone-lysine N-methyltransferase EHMT2 (Homo sapiens) (Q96KQ7 913-1193 limits assumed): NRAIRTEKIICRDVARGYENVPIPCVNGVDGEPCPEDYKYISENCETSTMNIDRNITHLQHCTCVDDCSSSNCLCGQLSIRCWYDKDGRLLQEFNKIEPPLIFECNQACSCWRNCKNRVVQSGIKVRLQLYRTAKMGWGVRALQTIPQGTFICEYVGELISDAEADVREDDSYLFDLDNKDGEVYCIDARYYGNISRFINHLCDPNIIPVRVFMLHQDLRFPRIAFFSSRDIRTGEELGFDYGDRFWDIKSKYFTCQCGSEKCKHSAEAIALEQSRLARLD

The target of the assay is Histone-lysine N-methyltransferase EHMT2 (Homo sapiens) (UniProt Q96KQ7). Briefly: qHTS Assay for Inhibitors of Histone Lysine Methyltransferase G9a. Further: nearly all actives have a fitted effect of over 75% in size. To be noted: G9a H3K9 monomethylation, AlphaScreen, 2 h; series mostly up to 59 µM; activity, negative = inhibition: at the top concentration. An excerpt:
Methylated lysines, on the N-terminal tails of histone proteins serve as epigenetic markers to recruit factors that can then modify local chromatin structure to lead to functional consequences. G9a and other members of the SUV39 family of the SET domain-containing superfamily of histone lysine methyltransferases (HMT) have been identified to specifically methylate Lys9 of histone H3 (H3K9). G9a catalyzes the mono- and di-methylation of H3K9 in mammalian euchromatic regions, where the resulting H3K9me2 is indicative of transcriptional repression. […] The inhibition of G9a will result in transcriptional activation and work synergistically with DNA methyltransferase and histone deacetylase inhibitors, to kill cancer cells. This qHTS assay for identification of G9a inhibitors is a chemiluminescence based AlphaScreen (PerkinElmer). Methylation of biotinylated-histone peptide is measured through specific antibody-based detection, in conjunction with streptavidin-coated donor and anti-IgG antibody-coated acceptor beads. The method is particularly well suited for detection of inhibitors acting by the desired histone peptide competitive mechanism and is applicable to testing other HMTs. Although AlphaScreen has significant advantages with its utility in a variety of epigenetic target assays, the primary screening data provided in this deposition should be used with caution due to the prevalence of screening artifacts. An AlphaScreen counterscreen is highly recommended to be run against any putative actives to eliminate non specific artifacts. Alternatively, one can use other AlphaScreen assays in PubChem to filter out promiscuous hits. Quinn et al. A chemiluminescence-based method for identification of histone lysine methyltransferase inhibitors. Mol Biosyst 6(5): 782-8. 2010. PMID: 20567762 [2] Baell,Holloway. New substructure filters for removal of pan assay interference compounds (PAINS) from screening libraries and for their exclusion in bioassays. J Med Chem. 53(7):2719-40. 2010. PMID: 20131845 NIH Molecular Libraries Probe Production Network [MLPCN] NIH Chemical Genomics Center [NCGC] Structural Genomics Consortium (SGC) NIH Grant: 5U54 MH084681-02
To each well of a 1,536w plate, 2ul of HMT enzyme (final 20nM) were added, using a nanoliter dispenser. The G9a- and GLP-inhibitor BIX-01294 (CID: 25150857) are used as an intraplate control, with a 16-point titration in duplicate. A Kalypsys pin-tool transferred 23nl of library compound solution in DMSO to each well. Following a 15 min incubation of enzyme with compounds at room temperature, 1ul mixture of b-H3K9 peptide substrate (final 500nM) and SAM cofactor (final 20uM) were added. Reactions were allowed to proceed at room temperature for 2 hours. Methylated b-H3K9 peptide product was detected with 0.5 ug/mL rabbit polyclonal anti-monomethyl histone H3K9 antibody (Abcam Inc., Cambridge, MA) and 20 ug/mL each streptavidin-coated donor and anti-rabbit IgG acceptor AlphaScreen beads. Antibody and beads were added in a 1ul dispense, for a final volume of 4ul, and plates were incubated, protected from the light, for 10 min at room temperature. Microplates were then read on an EnVision multilabel plate reader using the 1,536 plate HTS AlphaScreen aperture (excitation time 80 ms, measurement time 240 ms).
In the case of `CCN(CC)S(=O)(=O)c1ccc(N2CCOCC2)c(NC(=O)c2ccc(=O)n(C)n2)c1`, the “activity, negative = inhibition” value is -4.25% [at 12.7 µM].
As to `Cc1ccc(Nc2nc(N)nc(CN3CCN(Cc4ccccc4)CC3)n2)cc1Cl`, the Potency was 50.1 µM (active).
Take `CCCCC(CC)CNC(=O)C(=O)C1C(=O)Nc2ccccc21` (stereo not drawn): the Potency is 44.7 µM (active).
Consider `Cc1ccc(CNC(=O)Cn2c(=O)ccc3cc(S(=O)(=O)N4CCCC4)ccc32)cc1`, for which the “activity, negative = inhibition” value is 16.7%.
In the case of `O=C(Nc1ccccc1F)c1ccc2c(c1)OCO2`, the “activity, negative = inhibition” value was -7.42% [at 0.501 µM].
`CC(C)c1ccc(NC(=O)CN(C)S(=O)(=O)c2ccc3c(c2)c(=O)n(C)c(=O)n3C)cc1`: the “activity, negative = inhibition” value was -40.7%.
`CCN(/N=C/c1ccc(N(C)C)cc1)c1nc2ccccc2[nH]1`: the Potency is 2.82 µM (active).
`Cc1ccc(/C([O-])=C(/C(=S)NCc2ccco2)[n+]2ccccc2)cc1[N+](=O)[O-]`: the Potency is 39.8 µM (active).
In the case of `COc1ccccc1OCCNC(=O)C(CCSC)NC(=O)COc1ccccc1` (stereo not drawn), the “activity, negative = inhibition” value is 9.08% [at 12.7 µM].
Regarding `Cn1c(=O)c2[nH]c(NCC3CCCO3)nc2n(-c2ccccc2)c1=O` (stereo not drawn), the Potency is 8.91 µM (active).
`Cc1cccc(NC(=O)c2sc3nc(N4CCOCC4)c4c(c3c2N)CCCC4)c1`: the “activity, negative = inhibition” value is 6.18% [at 0.501 µM].
Still for that read-out and setting: the figure for `Cc1ccc(SCC(=O)Nc2ccc3oc(-c4ccccc4F)nc3c2)cc1` is 6.8%.
As to `O=C(Nc1ccc2ccccc2c1)/C(=C\c1ccc2c(c1)OCO2)NC(=O)c1ccco1`, the “activity, negative = inhibition” value is -19.2%.
For the compound `Cc1ccc(OCC(=O)Nc2ccc(OCc3cc(=O)n4c(C)csc4n3)cc2)cc1C`, the “activity, negative = inhibition” value is 29%.
Same read-out and setting: the figure for `Cc1ccc(C(=O)CN2C(=O)NC3(CCOc4ccccc43)C2=O)s1` (stereo not drawn) is -5.02% [at 2.33 µM].
On to `Cc1cc(C(F)(F)F)n2ncc(-c3ccccc3)c2n1`, for which the “activity, negative = inhibition” value is -32.2%.
`COc1cc(C2/C(=C(\O)c3ccc4c(c3)CC(C)O4)C(=O)C(=O)N2c2nnc(C)s2)cc(OC)c1OC` (stereo not drawn): the Potency was 44.7 µM (active).
Turning to `COc1ccc([C@H]2CC(=O)C=C(c3ccc(C)cc3)C2)cc1`, the “activity, negative = inhibition” value is -2.52% [at 0.501 µM].
Take `Cc1ccc(Cn2c(=O)n(Cc3nc(-c4ccccc4)no3)c(=O)c3cc4c(cc32)OCO4)cc1`: the “activity, negative = inhibition” value was -6.65%.
Turning to `Cc1cc(OCCCCOc2ccc(C#N)cc2)ccc1[N+](=O)[O-]`, the activity, negative = inhibition is 30.7% [at 12.7 µM].
Same read-out and setting: the figure for `COC(=O)c1cc(NC(=O)c2cccnc2)ccc1N1CCOCC1` is -2.27% [at 0.501 µM]; for `COC(=O)C1=C(O)/C(=C/c2ccc(OCC(=O)Nc3ccccc3)cc2)N=C1C` it is 82.1% [at 102 µM].
Turning to `Cc1ccc(C)c(NC(=O)CN(C)C(=O)c2ccc3ncsc3c2)c1`, the activity, negative = inhibition is -26.8% [at 102 µM].
On to `O=C(CCC(=O)c1cccs1)NC1CCCCCC1`, for which the “activity, negative = inhibition” value is -16.9% [at 102 µM].
For the compound `COCCCNC(=O)C1CC(=O)N(CCc2ccc(F)cc2)C1` (stereo not drawn), the activity, negative = inhibition was 7.57% [at 102 µM].
As to `O=C(NCCc1ccc(C(F)(F)F)cc1)c1ccc2c(c1)OCO2`, the “activity, negative = inhibition” value is 13.1%.
On to `Clc1cccc(N=C2NN=C(c3ccc4c(c3)OCCO4)CS2)c1`, for which the Potency is 14.1 µM (active).
Turning to `CCC1=Nc2cc(C(=O)NCC(C)c3ccccc3)ccc2Sc2ccc(C)cc21` (stereo not drawn), the “activity, negative = inhibition” value was -7.48%.
The same measure, in the same setting: next, `COc1ccc(NC(C)=O)cc1NC(=O)CN1CCN(c2ccc(F)cc2)CC1`: 2.49%; `Cc1ccc(-n2c(=O)c3cccnc3n2CC(=O)NCc2ccc(F)cc2)cc1C`: 5.6%; `CCCCNC(=O)CSc1nc2cc3c(cc2c(=O)n1CCCCCC(=O)NCc1ccc2c(c1)OCO2)OCO3`: 5.98%.
Same read-out and setting: the figure for `CCOC(=O)c1c(NC(=O)c2ccc(S(=O)(=O)N3CCCC(C)C3)cc2)sc2c1CCN(C(C)C)C2` (stereo not drawn) is 8.5%; for `Cc1cc(NC(=O)CSc2nccn2-c2ccc([N+](=O)[O-])cc2)no1` it is -0.25% [at 102 µM].
Regarding `CCOc1ccc(NC(=O)CSc2nc3c(c(=O)n2-c2ccccc2OC)SCC3)cc1`, the Potency was 31.6 µM (active).
Still for that read-out and setting: next, `O=C(CN1CCN(C(=O)c2cccc(F)c2)CC1)Nc1ccccc1F`: 56.2 µM (active).
As for `COc1cccc(NC(=O)CSc2nnc(-c3cccnc3)o2)c1`, the “activity, negative = inhibition” value is -41.5% [at 102 µM].
Consider `COc1ccccc1CN1CCNC(=O)C1CC(=O)N(C)CC1CCOCC1` (stereo not drawn), for which the “activity, negative = inhibition” value was 13.6% [at 0.0925 µM].
As for `CCOC(=O)c1sc(NC(=O)CSc2nnc(-c3ccco3)o2)c(C(=O)OCC)c1C`, the “activity, negative = inhibition” value is -13.7%.
For the compound `Cc1cc(C)c(S(=O)(=O)n2cc(C(C)C(N)C(=O)O)c3ccccc32)c(C)c1` (stereo not drawn), the “activity, negative = inhibition” value was 11.6% [at 12.7 µM].
Regarding `CN(CC(=O)NCC(c1ccccc1)N1CCCC1)S(=O)(=O)c1ccc(Cl)cc1` (stereo not drawn), the “activity, negative = inhibition” value was -5.36% [at 12.7 µM].
As to `C=CCOc1cccc(CNn2cn[nH]c2=S)c1`, the “activity, negative = inhibition” value was 24.4% [at 0.0925 µM].
On to `COc1ccc(C(=O)N(Cc2ccccc2)c2ccc(C)cc2)cc1S(=O)(=O)N1CCOCC1`, for which the “activity, negative = inhibition” value was 8.07% [at 0.501 µM].
Still for that read-out and setting: next, `COc1ccc(S(=O)(=O)N2CCCCC2)cc1C(=O)NC1CCS(=O)(=O)C1` (stereo not drawn): -6.27%; `O=C1CCc2cc(S(=O)(=O)Nc3ccc(C(F)(F)F)cc3)cc3c2N1CC3`: -22.3% [at 0.501 µM].
With `COc1cccc(C(=O)NNC(=O)c2ccccc2Br)c1`, the “activity, negative = inhibition” value was 2.81% [at 102 µM].
On to `O=C(NC1CCN(Cc2ccccc2)CC1)c1c(F)cccc1F`, for which the “activity, negative = inhibition” value is 17.9%.
Still for that read-out and setting: the figure for `Cc1ccc(OCCNC(=O)CNC(=O)c2ccc(C)c(C)c2)cc1` is 24.7% [at 2.33 µM]; for `O=C(CN1CCN(c2ccc(Cl)cc2)CC1)N1CCCC1` it is 12.3%.
